Experimental data as given in PubChem BioAssay AID1903 (Southern Research Specialized Biocontainment Screening …, 2009).
Screen size: about 310,000 compounds; about 1,200 (0.39%) were called active. How the calls were made is not given here. A selection follows. Entries with a potency or affinity are not part of this list.

Target: Large T antigen (Simian virus 40) (UniProt P03070)
Assay: TAg ATPase/helicase activity blockers – biochemical (AID 1903)
Conditions: SV40 large T antigen ATPase/helicase inhibition assay; at 20 µM; hits give high values

Large T antigen (Simian virus 40), sequence (P03070 whole entry, looked up): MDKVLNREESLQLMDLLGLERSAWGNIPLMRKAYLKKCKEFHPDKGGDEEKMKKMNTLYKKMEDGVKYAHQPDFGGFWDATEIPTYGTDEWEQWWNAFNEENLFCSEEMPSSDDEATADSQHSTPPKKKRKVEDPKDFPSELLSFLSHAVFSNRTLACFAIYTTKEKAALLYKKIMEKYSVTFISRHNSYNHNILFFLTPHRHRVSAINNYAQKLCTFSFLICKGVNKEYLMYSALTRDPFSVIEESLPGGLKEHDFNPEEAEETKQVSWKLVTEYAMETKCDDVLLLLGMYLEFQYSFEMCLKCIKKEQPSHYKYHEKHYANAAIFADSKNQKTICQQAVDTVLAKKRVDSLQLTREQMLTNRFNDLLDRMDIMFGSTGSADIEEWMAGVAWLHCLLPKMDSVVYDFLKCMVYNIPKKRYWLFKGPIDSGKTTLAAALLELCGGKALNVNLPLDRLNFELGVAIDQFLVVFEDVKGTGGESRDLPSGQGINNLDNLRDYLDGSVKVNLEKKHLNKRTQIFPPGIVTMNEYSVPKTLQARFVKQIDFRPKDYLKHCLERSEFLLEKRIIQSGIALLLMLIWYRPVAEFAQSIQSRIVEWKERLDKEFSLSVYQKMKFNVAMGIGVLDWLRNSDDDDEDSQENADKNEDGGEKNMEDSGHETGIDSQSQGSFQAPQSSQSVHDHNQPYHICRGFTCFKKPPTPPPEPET

inhibition, inactive:
Clc1ccc(-c2nc3cnccn3c2NC2CCCC2)cc1 8.26%, Fc1ccc(-c2nc3cnccn3c2NC2CCCC2)cc1 3.13%, c1ccc(-c2nc3cnccn3c2Nc2ccc3c(c2)OCCO3)cc1 9.23%, COc1cc(-c2nc3cnccn3c2Nc2ccc(C(C)C)cc2)ccc1O 9.43%, c1cn2c(Nc3ccc4c(c3)OCCO4)c(-c3ccc(N4CCOCC4)cc3)nc2cn1 29.1%, COc1ccc(-c2nc3cnccn3c2Nc2ccc3c(c2)OCO3)cc1 21.4%, COc1cc(-c2nc3cnccn3c2Nc2ccc(C)cc2)ccc1O 37%, Cc1ccc(-c2nc3cnccn3c2Nc2ccc3c(c2)OCO3)cc1 25.3%, CC(=O)c1c(C)[nH]c(C(=O)OCc2c(F)cccc2Cl)c1C 20.8%, CN(C)C(=O)c1cn(-c2ccccc2)nc1-c1cc2ccccc2o1 0.09%, CCCC1CCC(c2ccc(/C(N)=N/O)cc2)CC1 (configuration not stated) 4.39%, CC(=O)NC(N1CCCCC1)C(F)(F)C(F)(F)C(F)(F)C(F)F (configuration not stated) -2.22%, Cc1c(Cl)cccc1NC(=S)N(CCCN1CCOCC1)Cc1cccs1 3.79%, Clc1ccc(-c2nc3ncccn3c2Nc2ccc3c(c2)OCO3)cc1 7.55%, Oc1ccc(-c2nc3ncccn3c2Nc2ccc3c(c2)OCCO3)cc1 13.3%, CC(C)OC(=O)/C(=C/c1ccc2c(c1)c1ccccc1n2C)NC(=O)c1ccccc1 3.18%, COc1ccc2c(c1)-c1nc(/N=C/c3c(O)ccc4ccccc34)sc1CC2 23.1%, COc1ccc2c(c1)-c1nc(/N=C/c3ccc(O)cc3)sc1CC2 15.8%, Cn1nc(-c2ccccc2)cc1NC(=O)C1CCCCC1 5.74%, Cc1ccc(C(=O)c2cc(C)sc2N)cc1 19.1%, Nc1ccc(C(=O)c2cccs2)cc1 6.86%, CSC1=NSC2=NC(=O)/C(=C/c3coc4ccc(O)cc4c3=O)C(=N)N12 17.7%, CCSC1=NSC2=NC(=O)/C(=C\c3coc4ccccc4c3=O)C(=N)N12 28.2%, CC(C)CSC1=NSC2=NC(=O)/C(=C\c3coc4ccccc4c3=O)C(=N)N12 13.7%, N=C1/C(=C\c2coc3ccccc3c2=O)C(=O)N=C2SC=CN12 34.7%, N=C1/C(=C/c2coc3ccccc3c2=O)C(=O)N=C2SC(c3ccco3)=NN12 51.6%, CSC1=NSC2=NC(=O)/C(=C/c3coc4ccccc4c3=O)C(=N)N12 12.2%, COc1ccccc1N1CCN(C(=O)c2oc3ccc(F)cc3c2C)CC1 -1.49%, Cc1ccc(SC(CC(=O)c2ccc(C)cc2)C(=O)O)cc1 (configuration not stated) 19.4%, O=C(CC(Sc1ccc(Br)cc1)C(=O)O)c1ccc(F)cc1 (configuration not stated) 7.72%, COc1ccc(C2=NN(Cc3ccccc3)C3C(=O)NC(=O)C23)cc1 (configuration not stated) 4.68%, CN1C(=O)C2C(c3ccc(N(C)C)cc3)NN(Cc3ccccc3)C2C1=O (configuration not stated) 19.9%, CCOC(=O)N1CCN(c2cc(=O)n(-c3ccc(OC)cc3)c(=O)[nH]2)CC1 -2.27%, Cc1ccccc1CNC(=O)Cn1ccc2cc(S(=O)(=O)N3CCCCCC3)ccc21 5.82%, O=C(COC(=O)c1ccc(CO)cc1)Nc1ccc(OC(F)F)cc1 -2.98%, Cc1nnc(NC(=O)CCS(=O)(=O)c2ccccc2)s1 19.4%, Cn1c(CO)nc2cc(N)ccc21 24.9%, Nc1ccc2c(c1)nc(Cc1ccccc1)n2CCO 32.4%, Cn1ccnc1Sc1cc(Cl)ccc1[N+](=O)[O-] 1.59%, CCOC(=O)C1=NN(C(C)=O)C2(CC(=O)N(c3ccc(C)c(C)c3)C2=O)C1 (configuration not stated) 10.2%, O=C(NCC1CCCO1)C1CCN(C2CCN(C3CCCCCC3)CC2)CC1 (configuration not stated) 6.53%, CSc1nc(C)c(CCOCc2ccc(F)cc2)c(=O)[nH]1 6.59%, COc1ccccc1N1C(=O)C2CC(C)=C(C)CC2C1=O (configuration not stated) 6.96%, COc1ccccc1N1C(=O)CC(Sc2nc(C)cc(C)n2)C1=O (configuration not stated) 5.59%, CCCCOc1ccc(C2(C)NC(=O)NC2=O)cc1 (configuration not stated) 3.93%, COc1ccc(S(=O)(=O)N(CC(=O)NCc2ccncc2)c2ccc(C)cc2)cc1OC 7.04%, CN(CC(=O)Nc1ccc(F)cc1)C(=O)COC(=O)Cc1cccs1 8.61%, O=C(C1=NN[C@@H]2C(=O)N(c3cccc(F)c3)C(=O)[C@H]12)C(c1ccccc1)c1ccccc1 1.36%, Cn1cc(C(=O)c2cccc(Cl)c2)cc1/C=N\O -2.98%, CC(=O)c1ccc(OC(=O)CN2C(=O)c3ccccc3C2=O)cc1 14.1%, O=C(NC(=S)N1CCN(c2ccc(F)cc2)CC1)c1cccs1 1.9%, O=C(CCC(=O)N1CCN(c2cccc(Cl)c2)CC1)c1cccs1 1.82%, CC(=O)c1ccc(N2CCN(C(=O)CCC(=O)c3cccs3)CC2)cc1 4.57%, Oc1ccccc1N1CCN(C(=S)NCCc2ccccc2)CC1 7.92%, O=S(=O)(c1cccs1)N1CCN(c2ccccc2)CC1 1.66%, O=S(=O)(c1cccs1)N1CCN(c2ccc(Cl)cc2)CC1 2.25%, O=C(NC(=S)N1CCCCC1)c1cccs1 9.19%, S=C(NCCc1ccccc1)N1CCCC1 7.81%, CN1CCN(CCc2nc3cc(NC(=O)COc4ccc([N+](=O)[O-])cc4)ccc3n2C)CC1 16.7%, O=C(NCC1CCCO1)c1cn(-c2ccccc2)nc1-c1ccc(F)cc1 (configuration not stated) 27.6%, COc1cc(S(=O)(=O)N2CCOCC2)cc(C(=O)c2nccn2C)c1OC -1.37%, CN(C(=O)COC(=O)CNC(=O)c1ccc(C(C)(C)C)cc1)c1c(N)n(Cc2ccccc2)c(=O)[nH]c1=O 6.23%, COc1cnc(-c2ccccn2)nc1Oc1cccc(Cl)c1 30.5%, Cc1ccc(-n2cccc2/C=C2/NC(=O)N(CC(=O)Nc3cccc(C)c3)C2=O)cc1 10.3%, Cc1cccc(NC(=O)CN2C(=O)N/C(=C\c3cccn3-c3cccc(C(=O)O)c3)C2=O)c1 3.89%, COC(=O)C1CCN(Cc2ccc(C)cc2)CC1 3.14%, N#C/C(=C/Nc1ccccc1F)S(=O)(=O)c1ccc(Cl)cc1 -5.3%, COc1ccc(-c2cnnn2-c2ccc(NC(=O)/C=C/c3ccc(OC)c(OC)c3)cc2)cc1 4.37%, CC(Oc1ccc(Cl)cc1Cl)C(=O)NCCCN(C)C (configuration not stated) 13.2%, O=C(O)Cc1ccc(O)c(F)c1 11.8%, O=C(O)c1ccc(-c2ccc(OS(=O)(=O)c3ccccc3F)cc2)cc1 -2.26%, CC(=O)Nc1ccc(S(=O)(=O)N2CCN(Cc3cccnc3)CC2)cc1 0.357%, Cc1scc(C(=O)NNC(=S)NCC2CCCO2)c1-c1ccccc1 (configuration not stated) 11.4%, Cc1nnc(C)n1/N=C/c1ccc(O)cc1 -1.45%, CN=c1scc(C)n1/N=C/c1ccc2c(c1)OCO2 11.5%, CN=c1scc(C)n1/N=C/c1ccc(O)c(O)c1O 7.3%, CCN=c1scc(-c2ccco2)n1/N=C/c1ccc(OC)c(O)c1 19.6%, CCN=c1scc(-c2ccco2)n1/N=C/c1ccc(O)cc1 11.2%, CN=c1scc(-c2cccs2)n1/N=C/c1ccccc1O 6.26%, CC1Oc2ccccc2N(CC(=O)N2CCCC2)C1=O (configuration not stated) 2.95%, O=C1Cn2c(nc3ccccc32)N1c1ccccc1F 5.32%, Cc1cc[n+](CC(=O)Nc2ccccc2)cc1 -1.49%, COc1ccc(Nc2nc(N)c([N+](=O)[O-])c(NCc3ccccc3)n2)cc1 2.61%, CCCC12CN(C(=O)c3ccc(OC)cc3)CC(C)(CN(C(=O)c3ccc(OC)cc3)C1)C2=O 14.8%, COc1ccc(CONc2ncnc3nonc23)cc1[N+](=O)[O-] 24.5%, O=c1c(O)c(-c2ccc(O)cc2)oc2cc(O)cc(O)c12 2.71%, O=c1c(O)c(-c2cc(O)c(O)c(O)c2)oc2cc(O)cc(O)c12 14.3%, O=c1cc(-c2ccccc2)oc2cc(O)cc(O)c12 3.39%, O=c1cc(-c2ccc(O)cc2)oc2cc(O)cc(O)c12 5.06%, Cc1cccc(/C=C2\CCC(C3CCCC3)C2=O)c1 (configuration not stated) 1.68%, CCN(CC)C(=O)c1cc(Cl)ccn1 -2.78%, O=C(NCC1CCCO1)c1cc(S(=O)(=O)Nc2ccc(Br)cc2)ccc1Cl (configuration not stated) -4.53%, COC(=O)C1C(=O)NC(SC)=C(C#N)C1c1ccccc1F (configuration not stated) 10.2%, CCOC(=O)C1C(=O)NC(SC)=C(C#N)C1c1ccccc1F (configuration not stated) 13.4%, COc1ccccc1/C=C(/C(=O)OCC(=O)Nc1cc(C)ccc1C)c1ccccc1 5.11%, CC1CN=C(Nc2cccc(S(=O)(=O)N(C)C)c2)S1 (configuration not stated) 21.1%, CCOC(=O)C(=CNc1ccc(NC2=NCC(C)S2)cc1)C(=O)OCC (configuration not stated) 12%
